For 12 compounds, growth results are on record in PubChem BioAssay (NCI).

Several values for one entry are separate records, joined by “and”; a condition that tells them apart may be missing. Equal entries are not always repeated. This is part of a sample that, as a whole, favours compounds with a hit. Of some 83,000 tested, about 20% had one in any assay.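 The test compound was applied at a single concentration to cells in 96-well plates for 48 hours, and percent growth was recorded.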 Activity calls are given as the source filed them. How the source made its calls: active means growth percent below 10; inactive means the rest.

Test systems include DU-145 prostate; K-562 leukemia; MALME-3M melanoma; MDA-MB-231 breast; RXF 393 renal; SF-268 CNS; SF-295 CNS; SF-539 CNS; UACC-257 melanoma; M14 melanoma.
Assay in all cases: NCI-60 one-dose screen, 48 h (100 = growth as untreated, 0 = no growth, -100 = all killed)
What all share (conditions): 10 µM unless noted

Take `Nc1n[nH]c2cccc(C#Cc3cccc(C(=O)Nc4ccc(CN5CCOCC5)c(C(F)(F)F)c4)c3)c12`: the growth in the assay on DU-145 prostate is 69.5% (inactive); with K-562 leukemia, 4.19% (active); in the assay on MALME-3M melanoma, -3.92% (active); in the assay with MDA-MB-231 breast, 28.8% (inactive); with RXF 393 renal it was -4.45% (active); in the assay on SF-268 CNS, 55% (inactive). Also, the growth with SF-295 CNS was 2.26% (active); in the assay on SF-539 CNS it was -54.5% (active); in the assay with UACC-257 melanoma, 40.1% (inactive); with M14 melanoma, 5.11% (active).

For `Clc1ccc2c(NCCN3CCN(c4ccnc(N5CCCC5)n4)CC3)ccnc2c1`, the growth with DU-145 prostate was 58.1% (inactive); in the assay on K-562 leukemia it was 0.171% (active); with MALME-3M melanoma, -43.3% (active); in the assay on MDA-MB-231 breast it was 4.01% (active); in the assay with RXF 393 renal, -59.2% (active); in the assay on SF-268 CNS it was 33% (inactive). Also, the growth in the assay with SF-295 CNS is 52.9% (inactive); in the assay with SF-539 CNS, -63.1% (active); with UACC-257 melanoma, -62% (active); in the assay on M14 melanoma, -55.7% (active).

For `O=C(Oc1ccc(CO[N+](=O)[O-])cc1)c1ccccc1`, the growth in the assay with DU-145 prostate was -94.6% (active); in the assay with K-562 leukemia, -37.1% (active); in the assay with MALME-3M melanoma it was -69.9% (active); in the assay on MDA-MB-231 breast, -80.6% (active); with RXF 393 renal, -86.2% (active); in the assay with SF-268 CNS, -84.8% (active). Further, the growth was -91.9% (active) with SF-295 CNS, -90% (active) in the assay with SF-539 CNS, -78% (active) in the assay on UACC-257 melanoma and -83% (active) in the assay with M14 melanoma.

Consider `O=C1C(Nc2ccc(Cl)cc2)=C(I)C(=O)c2ncccc21`, for which the growth in the assay with DU-145 prostate was 13.6% (inactive); in the assay with K-562 leukemia, 8.51% (active); with MALME-3M melanoma, -46.5% (active); in the assay with MDA-MB-231 breast it was -46.4% (active); in the assay with RXF 393 renal, 41.7% (inactive); in the assay on SF-268 CNS, 28.9% (inactive). In addition, the growth in the assay with SF-295 CNS was 75.2% (inactive); in the assay on SF-539 CNS, 7.82% (active); with UACC-257 melanoma, 40.2% (inactive); in the assay on M14 melanoma, -3.93% (active).

Regarding `Cc1ccc(-c2nc(SCC(=O)c3ccc(C#N)cc3)[nH]c(=O)c2C#N)cc1`, the growth in the assay on DU-145 prostate is 102% (inactive); with K-562 leukemia, 96.3% (inactive); with MALME-3M melanoma it was 99.2% (inactive); with MDA-MB-231 breast, 100% (inactive); in the assay on RXF 393 renal, 117% (inactive); with SF-268 CNS it was 96% (inactive). Further, the growth was 103% (inactive) in the assay with SF-295 CNS, 92.2% (inactive) in the assay with SF-539 CNS, 100% (inactive) in the assay with UACC-257 melanoma and 96.7% (inactive) in the assay with M14 melanoma.

As for `COc1ccc(/C=C2\COc3ccc(O)c(O)c3C2=O)c(OC)c1OC`, the growth with DU-145 prostate was 13.9% (inactive); with K-562 leukemia, 9.86% (active); with MALME-3M melanoma, 24.2% (inactive); with MDA-MB-231 breast it was -2.18% (active); with RXF 393 renal, 50.8% (inactive); in the assay on SF-268 CNS, 48% (inactive). In addition, the growth was 91.7% (inactive) in the assay with SF-295 CNS, -9.26% (active) in the assay with SF-539 CNS, 45.6% (inactive) in the assay with UACC-257 melanoma and 38.4% (inactive) in the assay with M14 melanoma.

In the case of `COCCn1cc(-c2nc(-c3cn(CCOC)c4ncccc34)cs2)c2ccccc21`, the growth in the assay with DU-145 prostate is 97.1% (inactive); in the assay with K-562 leukemia, 119% (inactive); with MALME-3M melanoma, 88.6% (inactive); with MDA-MB-231 breast, 49% (inactive); in the assay on RXF 393 renal, 76.1% (inactive); with SF-268 CNS it was 83.3% (inactive). Further, the growth with SF-295 CNS was 91.4% (inactive); with SF-539 CNS, 79.4% (inactive); in the assay on UACC-257 melanoma, 88% (inactive); in the assay on M14 melanoma, 99.9% (inactive).

Regarding `Cc1cccc(-c2nnc(SCC(=O)Nc3ncc(Cc4ccccc4)s3)n2N2C(=O)CSC2=S)c1`, the growth in the assay on DU-145 prostate was 43.3% (inactive); in the assay on K-562 leukemia it was 77.6% (inactive); in the assay with MALME-3M melanoma, 20.6% (inactive); with MDA-MB-231 breast it was 10% (inactive); in the assay on RXF 393 renal it was 54.7% (inactive); in the assay on SF-268 CNS it was 78.3% (inactive). The growth was 77.7% (inactive) in the assay with SF-295 CNS, 36.6% (inactive) in the assay on SF-539 CNS, 64.4% (inactive) in the assay with UACC-257 melanoma and 51.1% (inactive) with M14 melanoma.

As for `O=Nc1c(O)ccc2ccccc12`, the growth in the assay with DU-145 prostate was 83.9% (inactive) and 113% (inactive); in the assay with K-562 leukemia, 51% (inactive) and 87.7% (inactive); in the assay on MALME-3M melanoma, 33.3% (inactive) and 122% (inactive); in the assay on MDA-MB-231 breast it was 57.4% (inactive) and 62.7% (inactive); in the assay with RXF 393 renal, 80.5% (inactive) and 102% (inactive); in the assay with SF-268 CNS, 49.6% (inactive) and 103% (inactive). The growth in the assay with SF-295 CNS was 91.3% (inactive) and 109% (inactive); in the assay with SF-539 CNS, 94.9% (inactive) and 104% (inactive); in the assay on UACC-257 melanoma it was -51.3% (active) and 80.8% (inactive); in the assay with M14 melanoma, 49.6% (inactive) and 104% (inactive).

For `Nc1nc(N)c2c(n1)NC(c1cccc(Nc3ccnc4cc(C(F)(F)F)ccc34)c1)CC(c1ccc(F)cc1)=N2` (stereo not given), the growth with DU-145 prostate was 63.8% (inactive); in the assay on K-562 leukemia, 9.19% (active); in the assay on MALME-3M melanoma, 53.2% (inactive); in the assay with MDA-MB-231 breast it was 44.8% (inactive); with RXF 393 renal it was 42.8% (inactive); in the assay on SF-268 CNS, 52.2% (inactive). For the same compound, the growth with SF-295 CNS is 49.2% (inactive); in the assay with SF-539 CNS, 73.8% (inactive); in the assay with UACC-257 melanoma, 74.8% (inactive); with M14 melanoma, 27.7% (inactive).

As to `COc1ccc(-c2nn3c(-c4cc(F)c(Cl)cc4Cl)nnc3s2)cc1`, the growth is 77.3% (inactive) with DU-145 prostate; 16.1% (inactive) in the assay on K-562 leukemia; 41.4% (inactive) in the assay with MALME-3M melanoma; 55.2% (inactive) in the assay with MDA-MB-231 breast; 61.4% (inactive) with RXF 393 renal; 60.3% (inactive) in the assay with SF-268 CNS. Besides, the growth in the assay with SF-295 CNS was 13.1% (inactive); in the assay on SF-539 CNS, 47% (inactive); in the assay on UACC-257 melanoma, 72.6% (inactive); in the assay on M14 melanoma, 15.5% (inactive).

With `CCCn1nc(C(=O)N2CCCCC2)c2c1CCC(N1CCC(c3ccncc3)CC1)C2` (stereo not given), the growth is 105% (inactive) in the assay on DU-145 prostate; 101% (inactive) in the assay with K-562 leukemia; 115% (inactive) in the assay with MALME-3M melanoma; 118% (inactive) in the assay on MDA-MB-231 breast; 117% (inactive) in the assay with RXF 393 renal; 97% (inactive) in the assay on SF-268 CNS. For the same compound, the growth was 106% (inactive) in the assay with SF-295 CNS, 107% (inactive) with SF-539 CNS, 102% (inactive) in the assay on UACC-257 melanoma and 97.3% (inactive) in the assay with M14 melanoma.
